Data from PMC5540273 (PLoS ONE, 2017).

How the values were obtained:
Settings in all cases: concentration: 1 μM, replicates: in singlicate; n = 1
TSSK1B = tested on: TSSK1B
TSSK3 = tested on: TSSK3
TTK = tested on: TTK
TXK = tested on: TXK
[1] = tested on: TYK2(JH1domain-catalytic)
[2] = tested on: TYK2(JH2domain-pseudokinase)
TYRO3 = tested on: TYRO3
ULK1 = tested on: ULK1
ULK2 = tested on: ULK2
ULK3 = tested on: ULK3
VEGFR2 = tested on: T1, VEGFR2
T1 construct: gene KDR

VPS34 = tested on: T2, VPS34
T2 construct: gene PIK3C3

VRK2 = tested on: VRK2
WEE1 = tested on: WEE1
WEE2 = tested on: WEE2
WNK1 = tested on: WNK1
WNK2 = tested on: WNK2
WNK3 = tested on: WNK3
WNK4 = tested on: WNK4
YANK1 = tested on: T3, YANK1
T3 construct: gene STK32A
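Note: KINOMEscan kinase panel screen.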

Row | Compound | %Inh (TSSK1B) [%] | %Inh (TSSK3) [%] | %Inh (TTK) [%] | %Inh (TXK) [%] | %Inh [1] [%] | %Inh [2] [%] | %Inh (TYRO3) [%] | %Inh (ULK1) [%] | %Inh (ULK2) [%] | %Inh (ULK3) [%] | %Inh (VEGFR2) [%] | %Inh (VPS34) [%] | %Inh (VRK2) [%] | %Inh (WEE1) [%] | %Inh (WEE2) [%] | %Inh (WNK1) [%] | %Inh (WNK2) [%] | %Inh (WNK3) [%] | %Inh (WNK4) [%] | %Inh (YANK1) [%]
1 | CNc1nc(-c2ccc3c(N)n[nH]c3c2)cc(N2C[C@@H](C(=O)Nc3ccccc3)CC[C@H]2C)n1 [GSK2298859] | 0 | 6 | 21 | 10 | 22 | 13 | 0 | 0 | 0 | 0 | 0 | 7 | 0 | 9 | 0 | 0 | 0 | 33 | 29 | 46
2 | COc1cccc(NC(=O)Nc2ccc(C)c(-c3ccc(C(=O)Nc4ccncc4)cc3)c2)c1 [GSK1398474] | 0 | 6 | 13 | 0 | 0 | 0 | 0 | 6 | 0 | 0 | 6 | 0 | 0 | 11 | 4 | 0 | 0 | 28 | 0 | 18
3 | Cc1ccc(NC(=O)Nc2ccc(Cl)c(C(F)(F)F)c2)cc1-c1ccc(C(=O)Nc2ccncc2)cc1 [GSK1398470] | 0 | 9 | 32 | 0 | 0 | 0 | 0 | 44 | 0 | 51 | 0 | 0 | 8 | 3 | 10 | 0 | 8 | 0 | 0 | 60
4 | COc1ccc(CSc2nnc(-c3ccc4nccn4c3)o2)cc1C(F)(F)F | 0 | 1 | 64 | 6 | 8 | 5 | 3 | 0 | 4 | 0 | 10 | 7 | 7 | 9 | 0 | 0 | 0 | 0 | 2 | 20
5 | COc1nccc(-c2c(-c3ccc(F)cc3)ncn2CCCN2CCOCC2)n1 [SB-282852] | 0 | 50 | 0 | 6 | 13 | 25 | 0 | 0 | 33 | 12 | 1 | 21 | 77 | 0 | 52 | 11 | 14 | 0 | 0 | 0
6 | COc1ccc(Nc2nccc(N3CCC(NC(=O)C(C)c4ccc(Cl)cc4)CC3)n2)cc1 (stereo not shown) [GSK1379812] | 0 | 53 | 0 | 0 | 0 | 0 | 0 | 0 | 0 | 0 | 1 | 0 | 0 | 31 | 0 | 0 | 0 | 47 | 19 | 10
7 | Cc1ccccc1Cn1ccn2c(=O)cc(N3CCOCC3)nc12 [GSK2269905] | 10 | 0 | 5 | 7 | 0 | 0 | 0 | 16 | 0 | 9 | 0 | 88 | 0 | 0 | 0 | 10 | 0 | 8 | 0 | 8
8 | COc1cccc(CNC(=O)NC2CCN(c3ccnc(Nc4ccc(F)cc4)n3)C2)c1 (stereo not shown) [GSK1379723] | 1 | 16 | 17 | 100 | 20 | 22 | 17 | 19 | 1 | 4 | 1 | 0 | 0 | 3 | 12 | 6 | 13 | 5 | 7 | 0
9 | COC(=O)c1cccc(NC(=O)NC2CCN(c3ccnc(Nc4ccc(F)cc4)n3)C2)c1 (stereo not shown) [GSK1379725] | 0 | 3 | 0 | 0 | 0 | 23 | 0 | 15 | 0 | 12 | 0 | 0 | 0 | 16 | 5 | 0 | 18 | 27 | 0 | 0
10 | c1ccc(-c2ccnc3[nH]ccc23)cc1 [SB-693578] | 28 | 2 | 6 | 28 | 63 | 73 | 0 | 33 | 0 | 33 | 32 | 0 | 27 | 10 | 23 | 0 | 11 | 48 | 37 | 0
11 | Cc1cnc(N)c(/C=C/c2cncc(C(=O)NCCc3ccc(Cl)cc3Cl)c2)c1.Cl [GSK190937] | 6 | 0 | 0 | 4 | 0 | 9 | 0 | 0 | 0 | 0 | 0 | 0 | 26 | 5 | 0 | 3 | 4 | 30 | 4 | 0
12 | COc1ccc(Nc2nccc(N3CCC(NC(=O)c4cc5ccccc5s4)C3)n2)cc1 (stereo not shown) [GSK1379738] | 0 | 19 | 0 | 67 | 9 | 26 | 0 | 5 | 0 | 14 | 0 | 0 | 0 | 10 | 0 | 14 | 11 | 34 | 24 | 0
13 | Nc1nccc(-c2c(-c3ccc(F)cc3)ncn2C2CCN(Cc3ccccc3)CC2)n1 [SB-219980] | 0 | 0 | 0 | 0 | 7 | 49 | 15 | 31 | 0 | 22 | 1 | 0 | 0 | 0 | 0 | 7 | 12 | 0 | 0 | 28
14 | CC[C@@H]1CO[C@H](C(=O)Nc2ccccc2)CN1c1cc(-c2ccc3c(N)n[nH]c3c2)nc(NC)n1 [GSK2376236] | 0 | 13 | 0 | 0 | 0 | 0 | 0 | 13 | 10 | 4 | 8 | 12 | 0 | 2 | 0 | 4 | 10 | 5 | 0 | 41
15 | Cc1ccc(NC(=O)c2ccc(Cl)cc2)cc1-c1ccc(C(=O)Nc2ccncc2)cc1 [GSK1398467] | 18 | 6 | 0 | 8 | 0 | 17 | 0 | 0 | 0 | 0 | 0 | 0 | 27 | 0 | 8 | 0 | 0 | 31 | 22 | 2
16 | CCCCc1nn2ncccc2c1-c1ccnc(NC2CC2)n1 [GW684374] | 0 | 9 | 0 | 0 | 6 | 32 | 0 | 0 | 0 | 0 | 0 | 0 | 4 | 34 | 0 | 3 | 15 | 26 | 14 | 6

Row | Compound | %Inh (TSSK1B) [%] | %Inh (TSSK3) [%] | %Inh (TTK) [%] | %Inh (TXK) [%] | %Inh [1] [%] | %Inh [2] [%] | %Inh (TYRO3) [%] | %Inh (ULK1) [%] | %Inh (ULK2) [%] | %Inh (ULK3) [%] | %Inh (VEGFR2) [%] | %Inh (VPS34) [%] | %Inh (VRK2) [%] | %Inh (WEE1) [%] | %Inh (WEE2) [%] | %Inh (WNK1) [%] | %Inh (WNK2) [%] | %Inh (WNK3) [%] | %Inh (WNK4) [%] | %Inh (YANK1) [%]
17 | O=C(Nc1n[nH]c2nc(-c3ccco3)c(Br)cc12)C1CCN(Cc2ccccc2)C1.O=C(O)[C@H](O)[C@@H](O)C(=O)O (stereo not shown) [SB-742034] | 0 | 0 | 4 | 0 | 5 | 0 | 0 | 5 | 19 | 6 | 7 | 0 | 0 | 0 | 8 | 0 | 0 | 0 | 2 | 0
18 | COc1ccc(CSc2nnc(-c3ccc4ncsc4c3)o2)cc1C(F)(F)F | 0 | 0 | 13 | 0 | 0 | 0 | 0 | 0 | 0 | 0 | 0 | 0 | 0 | 0 | 0 | 0 | 8 | 0 | 0 | 0
19 | Cc1ccc(NC(=O)Nc2ccc(Cl)cc2)cc1-c1ccc(C(=O)Nc2ccncc2)cc1 [GSK1398472] | 0 | 11 | 0 | 47 | 62 | 13 | 4 | 8 | 0 | 0 | 9 | 0 | 0 | 16 | 5 | 7 | 0 | 13 | 23 | 1
20 | Cn1cncc1-c1cc2c(Nc3ccc(OCc4ccccc4)cc3)ncnc2cn1 [GW281179] | 18 | 10 | 7 | 21 | 96.8 | 27 | 0 | 0 | 0 | 0 | 0 | 0 | 0 | 2 | 0 | 7 | 7 | 25 | 14 | 0
21 | COc1ccc(Nc2nccc(-c3ccc(NC(=O)c4cc5cc(F)ccc5[nH]4)cc3)n2)cc1 [GSK1229496] | 0 | 22 | 0 | 0 | 23 | 0 | 0 | 0 | 0 | 8 | 0 | 2 | 0 | 7 | 0 | 0 | 14 | 18 | 51 | 0
22 | O=C(Nc1n[nH]c2nc(-c3cccs3)c(Br)cc12)C1CC1 [SB-735297] | 0 | 0 | 0 | 22 | 9 | 0 | 12 | 0 | 6 | 3 | 0 | 6 | 0 | 0 | 0 | 0 | 0 | 0 | 29 | 0
23 | CCn1c(-c2c(N)noc2C)nc2cnccc21 [SB-737856] | 19 | 3 | 0 | 31 | 0 | 21 | 12 | 18 | 7 | 16 | 0 | 0 | 0 | 18 | 11 | 20 | 0 | 17 | 78 | 9
24 | CC(C)c1cc(-c2ccc3c(N)n[nH]c3c2)nc(N)n1 [GSK2250882] | 6 | 20 | 10 | 0 | 20 | 2 | 0 | 6 | 0 | 9 | 0 | 9 | 4 | 11 | 6 | 0 | 0 | 3 | 0 | 20
25 | COc1cc2ncnc(Nc3cccc(Br)c3)c2cc1OC.Cl [GI230329] | 0 | 16 | 0 | 4 |  | 23 | 3 | 9 | 0 | 17 | 0 | 41 | 24 | 2 | 6 | 0 | 0 | 41 | 16 | 56
26 | NS(=O)(=O)c1cccc(N/C=C2\C(=O)Nc3ccc(S(=O)(=O)Cc4c(Cl)cccc4Cl)cc32)c1 [GSK398099] | 21 | 14 | 0 | 6 | 30 | 27 | 0 | 13 | 4 | 19 | 0 | 0 | 0 | 10 | 20 | 20 | 8 | 0 | 0 | 1
27 | Cc1ccccc1-c1cc(-c2c[nH]nc2-c2ccccn2)ccn1 [GW680061] | 1 | 15 | 6 | 0 | 0 | 18 | 35 | 0 | 0 | 13 | 0 | 0 | 0 | 8 | 0 | 14 | 14 | 24 | 31 | 0
28 | COc1cccc(C2=C(Nc3cc(Cl)c(O)c(Cl)c3)C(=O)NC2=O)c1 [SB-390767] | 0 | 16 | 7 | 15 | 28 | 39 | 29 | 32 | 0 | 13 | 0 | 0 | 20 | 0 | 0 | 20 | 0 | 16 | 17 | 0
29 | CN1c2ccc(-c3ccc(C(N)=O)cc3)cc2-c2[nH]ncc2S1(=O)=O | 0 | 0 | 5 | 0 | 45 | 83 | 0 | 0 | 9 | 6 | 21 | 0 | 3 | 14 | 0 | 6 | 0 | 4 | 0 | 0
30 | COc1ccc(Nc2nccc(NCCNC(=O)Nc3cc(C)ccc3C)n2)cc1 [GSK1379899] | 0 | 7 | 0 | 15 | 17 | 0 | 0 | 28 | 0 | 0 | 2 | 4 | 0 | 0 | 0 | 0 | 10 | 0 | 0 | 0
31 | Fc1ccc(-c2nc[nH]c2-c2ccncc2)cc1 [SB-217360] | 0 | 0 | 0 | 0 | 2 | 22 | 0 | 20 | 27 | 16 | 0 | 26 | 19 | 4 | 0 | 11 | 0 | 9 | 2 | 7
